Test results published in the supplement of paper PMC6658780.
Where a name gives a salt, the structure may show the parent alone. ± gives the standard deviation of the averaged measurements.

These molecules were tested on Klebsiella pneumoniae NCTC-13439 (assay: percent growth inhibition of drug + antibiotic vs DMSO control; higher = more growth inhibition). Conditions: antibiotic (0.125x MIC): tigecycline; 20 µM.

Compound | percent growth inhibition [%]
CO[C@H]1/C=C/O[C@@]2(C)Oc3c(C)c(O)c4c(O)c(c(/C=N/N5CCN(C6CCCC6)CC5)c(O)c4c3C2=O)NC(=O)/C(C)=C\C=C\[C@H](C)[C@H](O)[C@@H](C)[C@@H](O)[C@@H](C)[C@H](OC(C)=O)[C@@H]1C [Rifapentine] | 42.9 ± 12
CO[C@H]1/C=C/O[C@@]2(C)Oc3c(C)c(O)c4c(c3C2=O)C2=NC3(CCN(CC(C)C)CC3)NC2=C(NC(=O)/C(C)=C\C=C\[C@H](C)[C@H](O)[C@@H](C)[C@@H](O)[C@@H](C)[C@H](OC(C)=O)[C@@H]1C)C4=O [Rifabutin] | 30.9 ± 7.2
CO[C@H]1/C=C/O[C@@]2(C)Oc3c(C)c(O)c4c(O)c(c5c(nc6cc(C)ccn65)c4c3C2=O)NC(=O)/C(C)=C\C=C\[C@H](C)[C@H](O)[C@@H](C)[C@@H](O)[C@@H](C)[C@H](OC(C)=O)[C@@H]1C [Rifaximin] | 50.7 ± 4
CN[C@@H]1[C@@H](O[C@H]2O[C@H](CO)[C@@H](N)[C@H](O)[C@H]2O)OC2C[C@@H](N)[C@@H](O[C@H]3[C@H](O)[C@@H](O)[C@H](N)C[C@@H]3N)OC2[C@@H]1O (some centres not stated) [Apramycin] | 100 ± 0.19
OCCOCCN1CCN(C2=Nc3ccccc3Sc3ccccc32)CC1 [Quetiapine hemifumarate] | -7.45 ± 10
O=C(O)c1cn(-c2ccc(F)cc2)c2cc(N3CCNCC3)c(F)cc2c1=O [Sarafloxacin] | 99.57 ± 0.39
CN(C)c1ccc(O)c2c1C[C@H]1C[C@H]3[C@H](N(C)C)C(O)=C(C(N)=O)C(=O)[C@@]3(O)C(O)=C1C2=O [Minocycline hydrochloride] | 49.8 ± 7.5
